Assay results: PubChem BioAssay AID1272365 (Small Molecule Screening Facility, UW Madison, 2018)
In all, about 430,000 compounds went through this assay and about 2,600 (0.6%) were called active. This is one part of a sample in which actives are shown more often than they occur. Values without a mark were called inactive. Rule as the data show it: active = inhibition mostly above about 37% (no sharp cut-off); inactive = mostly below about 20%.

Each compound was assayed on PriA–SSB C-terminal tail interaction (Klebsiella pneumoniae) (assay: blocks PriA binding to SSB C-terminal tail, primary screen, biochemical, AlphaScreen (AID 1272365;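 also: plate controls were negative control peptide for no effect and reference peptide for full effect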)). Settings: AlphaScreen SSBct-PriA binding, biotinylated peptide; at 33 µM, stronger effect = higher value.

Going from `N#C/C(=C\N1CCC(C(N)=O)CC1)C(=O)NCCc1ccccc1` to `Cc1cc(C)c(C#N)c(SCCC(=O)NCCc2ccccc2)n1`, the inhibition rises from -13% to 0%.

Going from `O=C(Nc1nc2c(s1)C(=O)NCCC2)c1ccc2noc(-c3ccccc3)c2c1` to `O=C(Cn1c(C2CC2)nc2c(cnn2-c2ccccc2)c1=O)Nc1cccc(Cl)c1`, the inhibition rises from -3% to 2%.

First: Cc1oc(-c2ccc(Cl)cc2)cc1C(=O)Nc1ccc(S(N)(=O)=O)cc1
Second: O=C(Cc1nnc(-c2ccc3ncccc3c2)o1)NCc1ccc(Cl)cc1
The inhibition of the first is lower: -10% for the first, 2% for the second.

First: COc1ccc(CC(=O)NCC(c2ccsc2)N2CCc3ccccc3C2)cc1 (stereo unspecified)
Second: COc1ccc(C(=O)NN=C(c2ccccc2)c2ccccn2)cc1
The inhibition of the first is higher: -5% for the first, -7.73% for the second.

Compared with `O=C(NCc1ccc2c(c1)OCO2)C(=O)NC[C@H](O)c1cccc2ccccc12`, `O=C(c1ccc(Cl)s1)N(Cc1nnc(-c2ccccc2Cl)o1)C1CC1` is lower in inhibition: -1% for the first, -3.73% for the second.

Compared with `O=C(Oc1ccc(C(=S)N2CCOCC2)cc1)c1ccc(F)cc1`, `Cc1ccc(C(=O)Oc2ccc(C(=S)N3CCOCC3)cc2)cc1` is lower in inhibition: -4.78% for the first, -12.7% for the second.

First: Cc1ccc(OCC(=O)Oc2ccccc2[N+](=O)[O-])cc1
Second: O=C(COc1ccccc1[N+](=O)[O-])NC1CC1
The inhibition of the first is higher: -0.19% for the first, -0.67% for the second.

Going from `COc1cc(N2CCN(C(=O)Nc3ccc(F)c(Cl)c3)CC2)nc(C)n1` to `Cc1cnc2n(c1=O)C[C@H](C(=O)Nc1ccc(OC(F)(F)F)cc1)CS2`, the inhibition rises from -8% to -1%.

First: O=S(=O)(NCc1cc(C2CC2)n(C2CCCC2)n1)c1ccc(Br)s1
Second: CC(=NNC(=O)C(c1ccncc1)N1CCOCC1)c1ccc(Br)cc1 (stereo unspecified)
The inhibition of the first is lower: -11% for the first, 1.79% for the second.

First: COc1ccccc1NC(=O)CC(C)=NNC(=O)c1ccccn1
Second: O=C(Cc1csc(Nc2ccc(OC(F)(F)F)cc2)n1)NCc1ccco1
The inhibition of the first is higher: -3.2% for the first, -4% for the second.

`CN(C)CC#CCNC(=O)c1c(F)cccc1Cl` showed an inhibition of -2%.

`c1ccc(-c2nnc3c4ccccc4c4ccccc4c3n2)nc1` was tested, and the inhibition was 81% (active).
For `O=C(Oc1cccc(C(=S)N2CCOCC2)c1)c1cccc(Cl)c1`, the inhibition was 45.9% (active).
`O=C(Oc1ccccc1[N+](=O)[O-])N(c1ccccc1)c1ccccc1` was tested, and the inhibition was 39% (active).
With `CCN(CC)CCOc1ccc2c(c1)C(=NNC(=O)c1ccccn1)c1cc(OCCN(CC)CC)ccc1-2` the inhibition was 42.9% (active).
`O=C(c1cc(-c2ccco2)nc2ccccc12)N(Cc1nnc(-c2ccc(Cl)cc2)o1)C1CC1` was tested, and the inhibition was 38.9% (active).
